# Results as given in PubChem BioAssay.
# A number with no mark means an inactive call. For some of these results: Entries with a potency or affinity are not part of this list. Activity calls are given as the source filed them. Unless noted, how the calls were made is not given here.
# How the values were obtained:
# [1] = antimalarial activity against Dd2 strain (AID 2302;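 active means growth inhibition above 50% at the single 2 µM test dose, taken to imply half-maximal potency below 2 µM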;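 further: 0% = DMSO untreated growth and 100% = chloroquine plus artemisinin killed control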); conditions: P. falciparum Dd2 in RBCs, LDH growth readout, 72 h; at 2 µM; hits give high values
# [2] = HepG2 cytotoxicity, primary screen, cytotoxicity control for P. falciparum antimalarial project, cell-based, ATP luminescence (AID 2303;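 active means inhibition above 50%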;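 further: 0% = DMSO wells and 100% = digitonin-killed cells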); conditions: HepG2 viability, 24-48 h, at 10 µM, hits give high values
# [3] = target: L-lactate dehydrogenase (Plasmodium falciparum (isolate CDC / Honduras)) (UniProt Q27743); test: PfLDH activity inhibition – cell lysate, 3D7 strain, counter-screen for P. falciparum growth inhibition project (AID 2304);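 further: 0% = vehicle and 100% = reference inhibitor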; conditions: P. falciparum 3D7 crude extract, LDH APAD/NBT absorbance; at 2 µM; hits give high values
# [4] = inhibition of 3D7 malaria parasite growth – strain 3D7 (AID 2306);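 further: 0% = DMSO wells and 100% = chloroquine plus artemisinin control wells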; conditions: P. falciparum 3D7 erythrocytic growth, LDH absorbance, 72 h; at 2 µM; hits give high values
# [5] = target: Calcium-dependent protein kinase 1 (Plasmodium falciparum (isolate 3D7)) (UniProt P62344); test: PfCDPK1 kinase inhibitors, biochemical, TCAMS library (AID 1159585; cut-off not given, nearly all actives have IC50 up to about 0.98 µM;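 further: inhibitors leave more ATP so luminescence rises with inhibition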); conditions: recombinant PfCDPK1, Kinase-Glo ATP depletion luminescence
# [6] = target: Plasmodium falciparum protein kinase 6 (PK6, PF3D7_1337100) (UniProt Q8IDW1); test: PfPK6 kinase inhibitors, biochemical, TCAMS library (AID 1159586); conditions: recombinant PfPK6, Kinase-Glo ATP depletion luminescence
# [7] = target: Protein kinase 7 (PK7), Plasmodium falciparum 3D7 (PF3D7_0213400) (UniProt Q7YTF7); test: inhibition of Plasmodium PK7 catalytic activity – biochemical, TCAMS antimalarial set, Kinase-Glo luminescence (AID 1159587); conditions: recombinant PfPK7, Kinase-Glo ATP depletion luminescence
# [8] = target: Calcium-dependent protein kinase 4 (Plasmodium falciparum (isolate 3D7)) (UniProt Q8IBS5); test: PfCDPK4 kinase inhibitors, biochemical, TCAMS library (AID 1159588; cut-off not given, nearly all actives have IC50 up to about 0.91 µM); conditions: recombinant PfCDPK4, Kinase-Glo ATP depletion luminescence
# Sequence of Calcium-dependent protein kinase 4 (Plasmodium falciparum (isolate 3D7)) (Q8IBS5 whole entry, looked up): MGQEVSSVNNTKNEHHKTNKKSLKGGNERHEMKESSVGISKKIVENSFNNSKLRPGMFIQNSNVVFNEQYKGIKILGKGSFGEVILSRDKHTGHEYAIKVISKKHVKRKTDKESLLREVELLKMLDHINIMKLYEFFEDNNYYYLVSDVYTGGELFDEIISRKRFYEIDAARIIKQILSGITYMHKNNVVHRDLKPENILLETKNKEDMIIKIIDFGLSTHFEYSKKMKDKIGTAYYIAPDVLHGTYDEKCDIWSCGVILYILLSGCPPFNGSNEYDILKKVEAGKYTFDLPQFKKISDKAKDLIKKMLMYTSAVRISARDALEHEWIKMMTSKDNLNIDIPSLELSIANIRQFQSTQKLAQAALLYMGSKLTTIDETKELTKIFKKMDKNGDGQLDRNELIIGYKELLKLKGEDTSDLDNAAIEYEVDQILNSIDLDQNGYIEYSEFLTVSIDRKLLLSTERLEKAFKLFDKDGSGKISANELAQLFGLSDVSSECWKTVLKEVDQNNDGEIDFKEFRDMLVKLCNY
# Sequence of Protein kinase 7 (PK7), Plasmodium falciparum 3D7 (PF3D7_0213400) (Q7YTF7 1-343): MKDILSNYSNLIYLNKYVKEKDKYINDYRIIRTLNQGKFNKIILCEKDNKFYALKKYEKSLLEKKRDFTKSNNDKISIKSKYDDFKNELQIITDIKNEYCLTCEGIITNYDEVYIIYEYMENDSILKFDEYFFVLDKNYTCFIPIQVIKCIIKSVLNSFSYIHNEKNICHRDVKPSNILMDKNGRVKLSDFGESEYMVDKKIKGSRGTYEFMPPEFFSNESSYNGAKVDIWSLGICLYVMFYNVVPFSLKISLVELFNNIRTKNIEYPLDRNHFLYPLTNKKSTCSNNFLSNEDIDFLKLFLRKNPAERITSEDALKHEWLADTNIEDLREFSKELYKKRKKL
# Sequence of L-lactate dehydrogenase (Plasmodium falciparum (isolate CDC / Honduras)) (Q27743 whole entry, looked up): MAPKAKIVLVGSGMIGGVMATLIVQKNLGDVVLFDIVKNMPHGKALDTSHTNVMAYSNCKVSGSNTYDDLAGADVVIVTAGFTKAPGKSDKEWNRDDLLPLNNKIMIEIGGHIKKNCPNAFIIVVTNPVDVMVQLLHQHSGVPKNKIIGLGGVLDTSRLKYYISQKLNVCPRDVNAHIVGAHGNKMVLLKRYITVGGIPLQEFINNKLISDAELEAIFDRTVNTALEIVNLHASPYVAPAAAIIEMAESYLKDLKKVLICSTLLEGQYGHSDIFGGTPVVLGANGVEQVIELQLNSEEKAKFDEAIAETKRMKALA
# Sequence of Plasmodium falciparum protein kinase 6 (PK6, PF3D7_1337100) (Q8IDW1 1-305): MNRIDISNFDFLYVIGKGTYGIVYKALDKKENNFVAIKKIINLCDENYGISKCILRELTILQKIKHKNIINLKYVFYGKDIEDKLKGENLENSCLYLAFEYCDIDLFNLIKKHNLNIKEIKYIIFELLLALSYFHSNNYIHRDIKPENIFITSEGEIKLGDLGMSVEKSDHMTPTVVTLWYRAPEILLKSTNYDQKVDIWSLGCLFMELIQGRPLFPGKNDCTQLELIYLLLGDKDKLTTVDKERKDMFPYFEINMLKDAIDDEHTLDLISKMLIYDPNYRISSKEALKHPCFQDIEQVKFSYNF
# Sequence of Calcium-dependent protein kinase 1 (Plasmodium falciparum (isolate 3D7)) (P62344 whole entry, looked up): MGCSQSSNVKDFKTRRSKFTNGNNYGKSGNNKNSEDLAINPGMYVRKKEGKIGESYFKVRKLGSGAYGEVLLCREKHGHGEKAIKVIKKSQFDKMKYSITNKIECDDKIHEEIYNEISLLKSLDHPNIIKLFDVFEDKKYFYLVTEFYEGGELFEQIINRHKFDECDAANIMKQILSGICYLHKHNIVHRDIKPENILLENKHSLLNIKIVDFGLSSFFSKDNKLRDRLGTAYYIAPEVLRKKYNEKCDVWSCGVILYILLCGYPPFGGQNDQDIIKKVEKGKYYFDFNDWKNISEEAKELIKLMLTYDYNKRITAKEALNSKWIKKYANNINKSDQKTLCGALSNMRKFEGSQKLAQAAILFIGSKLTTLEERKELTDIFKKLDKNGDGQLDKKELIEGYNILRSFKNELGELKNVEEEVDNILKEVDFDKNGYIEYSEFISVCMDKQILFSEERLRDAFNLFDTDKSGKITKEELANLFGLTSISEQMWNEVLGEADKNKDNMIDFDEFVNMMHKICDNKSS
Structure (SMILES),growth inhibition [1],inhibition [2],inhibition [3] [%],growth inhibition [4],outcome [5],outcome [6],outcome [7],outcome [8]
C1=CN(Cc2ccccc2)C=CC1=C1C=Nc2ccccc21,69% (active),8%,-3,90% (active),inactive,inactive,inactive,inactive
CN(C)CCN(Cc1ccccc1-c1ccc(CNCCc2ccccc2)cc1)C(=O)c1ccccc1,97% (active),81% (active),-3,95% (active),inactive,inactive,inactive,inactive
Oc1ccccc1CNCC12CC3CC(CC(C3)C1)C2,99% (active),-4%,5,98% (active),inactive,inactive,inactive,inactive
O=C(Cn1c(CCc2cccc(F)c2F)cc(=O)c2ccccc21)N(Cc1ccc(-c2ccc(C(F)(F)F)cc2)cc1)C1CCN(CCN2CCOCC2)CC1,41%,53% (active),4,101% (active),inactive,inactive,inactive,inactive
Cc1cccc2[nH]c(-c3ccc(-c4cccc(NC(=O)c5cncn5C)c4)s3)nc12,16%,13%,-5,103% (active),inactive,inactive,inactive,inactive
O=C(/C=C/c1ccc(Cl)c(Cl)c1)NCCCCCN1CCC(NC(=S)Nc2ccc(Cl)cc2)CC1,41%,62% (active),-1,99% (active),inactive,inactive,inactive,inactive
Cc1ccc(C)c(NC(=O)NC2CCN(c3ccnc(Nc4ccc(F)cc4)n3)C2)c1 (stereo not given),74% (active),-2%,-3,100% (active),inactive,inactive,inactive,inactive
N#CC1(c2ccccc2)CCN(c2nc(NCCCN3CCCC3=O)nc(N3CCCC4CCCCC43)n2)CC1 (stereo not given),92% (active),-2%,3,95% (active),inactive,inactive,inactive,inactive
O=S(=O)(c1ccc(NC(=S)NN=Cc2ccccn2)cc1)N1CCCCC1,56% (active),43%,-5,98% (active),inactive,inactive,inactive,inactive
CC(C)[C@H](NC(=O)c1c(CN2CCC(N3CCCCC3)CC2)c(-c2ccccc2)nc2cc(O)ccc12)c1ccccc1,73% (active),10%,4,100% (active),inactive,inactive,inactive,inactive
CO/C(=C\C=C\c1cc2cc(Cl)c(Cl)cc2[nH]1)C(=O)Nc1ccc(NCCN(C)C)nc1,56% (active),27%,-1,93% (active),inactive,inactive,inactive,inactive
O=C(Nc1cccc(-c2nn3ccccc3c2-c2ccnc(Nc3cccc(F)c3)n2)c1)c1c(F)ccc(F)c1F,73% (active),33%,-1,96% (active),inactive,inactive,inactive,inactive
Cc1nc2nc(N)nc(N)c2c(C)c1Cc1cccc(C(N)=O)c1,-1%,59% (active),5,91% (active),inactive,inactive,inactive,inactive
CCCN(CC1CC1)c1ncc(-c2ccccc2CNCc2ccccc2O)cn1,98% (active),4%,-4,100% (active),inactive,inactive,inactive,inactive
CCc1nc(N)nc(N)c1CCCOc1ccccc1Cl,13%,61% (active),1,92% (active),inactive,inactive,inactive,inactive
Cc1nc2c(s1)c(=O)cc(CCc1cccc(F)c1F)n2CC(=O)N(Cc1ccc(-c2ccc(C(F)(F)F)cc2)cc1)C1CCN(C(C)C)CC1,82% (active),98% (active),0,100% (active),inactive,inactive,inactive,inactive
CC1(C)N=C(N)N=C(N)N1OCCCOc1ccc([N+](=O)[O-])cc1,80% (active),68% (active),0,94% (active),inactive,inactive,inactive,inactive
O=C(/C=C/c1ccccc1Cl)Nc1ccc(Br)c(OCCN2CCC(O)(c3ccccc3)CC2)c1,85% (active),39%,0,101% (active),inactive,inactive,inactive,inactive
COc1nc(NCC(C)C)nc(Oc2ccc(=O)n(Cc3ccccc3)n2)n1,93% (active),1%,5,97% (active),inactive,inactive,inactive,inactive
CNC(=O)NC1=NC(C)(C)N(OCCCOc2cc(Cl)c(Cl)cc2Cl)C(N)=N1,2%,7%,-3,97% (active),inactive,inactive,inactive,inactive
